This is an account of results in PubChem BioAssay.

Unmarked numbers belong to inactive results. The source made the active and inactive calls.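 How the source made its calls: active means z-score of at least 1.8 in each of two replicates, scored against plate mean and spread of sample wells; inactive means the rest.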

This assay is described as follows: viability rescue of complex I mutant cybrids, primary screen, cell-based, galactose medium, ATP luminescence (AID 1645843).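 Further: positive z means more ATP and so rescue of galactose-driven cybrid death.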 As to conditions: complex I mutant cybrid cells, 72 h, active compounds read high.
On to `CC(C)c1ncc(-c2cc(C(=O)N(C)C(C)C)c3ccc(F)cc3n2)cn1`, for which the z-score was -0.51.
Then `COc1cc(N2CCN(Cc3ccc(F)cc3)C(=O)C2)ncn1`, with -0.36.
In the case of `CC(=O)N[C@@H](CC(C)C)C(=O)N1CCC(n2cc(C(C)(C)N)nn2)CC1` it was -0.505; in that of `Cc1ccc(Nc2nc(N)nc(-c3ccc(C(=O)N(C)C)cc3)n2)cc1`, 2.23 (active).
In the case of `O=C(Nc1n[nH]c(Cc2ccccc2)n1)N1CCN(C(=O)c2ccco2)CC1` it was 2.72 (active); in that of `Cc1cccc2c(C(=O)N3CCC(C)(C)C3)cc(-c3cnc(C4CC4)nc3)nc12`, 2.3 (active).
In the case of `CC(C)Cc1cn(C2CCN(C3Cc4ccccc4C3)CC2)nn1`, the z-score was -0.99.
In the case of `O=C(C1CCCCCC1)N1CCC(n2cc(-c3ccccn3)nn2)CC1` it was -0.545.
For `Cc1nsc(NC(=O)NCc2ccccc2OC(F)(F)F)n1`, the z-score is 0.2.
In the case of `Cc1c(C(F)(F)F)nc(-c2ccc(CN(C)Cc3ccccn3)cc2)[nH]c1=O` it was -0.485; in that of `Fc1cccc(-c2ccc(N3CCC(NC4CCNCC4)CC3)cc2)c1`, -1.3; in that of `Cc1cc(CN[C@@H](C)C(N)=O)c(C)s1`, 0.04.
In the case of `Cn1ccnc1-c1ccccc1C(=O)N1CCN(Cc2cccc(Cl)c2)CC1` it was 0.665.
On to `O=C(NC(Cn1cccn1)c1ccccc1)c1ccc2nccnc2c1` (stereo unspecified), for which the z-score was 1.25.
For `CCCN(C(=O)c1cccc(C#CC(C)(C)O)c1)C(CC)CC`, the z-score was -0.23.
Then `CCN(C(=O)c1cc(-c2cnc(C3CC3)nc2)nc2cc(C)ccc12)C(C)C`, with 1.41.
